# From the supplement of paper PMC6555819
# Experiments:
# Assay in all cases: PBM binding z-score (relative to random genomic background probes); higher = stronger binding; sequences stand for … in GC…GCGATTGACAGCGTAGAATGAAGG
# [1] = system: PPARg:RXRa DBDmut IVT, anti-RXR (DBD mutation: RXRa K156A/R161A, NR concentration 270 nM, RXRa partner concentration 90 nM)
# How it was run: (§1)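 The probes on custom Agilent 4×180K protein-binding microarrays were double-stranded, with 34-nt variable regions bearing direct-repeat seeds, single-nucleotide variants, half-site ablations and random human genomic background sequences. Incubation lasted 1 h with ligand-free nuclear receptor dimers in PBS pH 7.4, 2% milk, 0.02% Triton X-100, 1 mM DTT, 0.2 mg/mL BSA and 0.4 mg/ml salmon testes DNA. Antibodies against each partner (one per run) detected bound dimers, and fluorescence scans were regression-normalized. Binding z-scores take the random background probes as reference.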
# [2] = system: PPARg:RXRa IVT, anti-PPARg (NR concentration 270 nM, RXRa partner concentration 90 nM)
# How it was run: as §1
# [3] = system: PPARg DBDmut:RXRa IVT, anti-PPARg (DBD mutation: PPARg1 K132A/R137A, NR concentration 270 nM, RXRa partner concentration 90 nM)
# How it was run: as §1
# [4] = system: PPARg DBDmut IVT, anti-PPARg (DBD mutation: PPARg1 K132A/R137A, NR concentration 270 nM)
# How it was run: as §1
# [5] = system: PPARg homodimer (NR concentration 180 nM)
# How it was run: as §1
# [6] = system: PXR:RXRa (NR concentration 270 nM, RXRa partner concentration 90 nM)
# How it was run: as §1
# [7] = system: PXR homodimer (NR concentration 270 nM)
# How it was run: as §1
# [8] = system: RARa:RXR (NR concentration 270 nM, RXRa partner concentration 90 nM)
# How it was run: as §1
# [9] = system: RARa homodimer (NR concentration 270 nM)
# How it was run: as §1
# [10] = system: RARb:RXRa (NR concentration 270 nM, RXRa partner concentration 90 nM)
# How it was run: as §1
Sequence,PBM binding z-score [1],PBM binding z-score [2],PBM binding z-score [3],PBM binding z-score [4],PBM binding z-score [5],PBM binding z-score [6],PBM binding z-score [7],PBM binding z-score [8],PBM binding z-score [9],PBM binding z-score [10]
CCTAGTTGGTCAAGGTCACAGACGCTATAGGTAC,2.26,3.92,0.729,0.0985,3.27,4.21,2.19,4.66,2.61,4.28
CAGCCTAGGTCAGGACCAGTATAGGAGGAACGTT,1.07,1.37,-0.507,-1.17,0.861,0.277,-0.104,0.885,0.139,3.26
TCTTGTAGATCAATAGAGGTTAAGATAGTGCGCT,1.55,0.959,0.251,0.77,0.455,2.26,-0.0224,2.09,0.236,0.832
AATACAGGGTCACTAGTCCAGAGTAGGTACGAAT,3.25,4.67,0.95,0.987,1.66,2.97,0.58,3.7,1.03,3.99
CGTCCAAGGTCAGCAGGTCTGTGAAAGCGACGTG,2.57,2.56,0.914,-0.164,2.67,2.58,0.407,3.61,0.46,4.85
TCTTGCAGATCAACAGGAGGTTAAGAAAGATCGA,0.996,0.188,0.472,0.407,-0.378,0.713,-0.172,0.812,-0.193,0.489
TCTTGTAGATCAAGCAGGTTCAGAAAGCCTGAGT,1.67,0.23,-0.203,-0.258,-0.265,1.42,0.458,0.45,-0.397,-0.164
CCGAGTAGGTTTTGGGGCATTCAGGCAACGGTGA,0.795,0.696,-0.353,-0.0504,0.76,-0.31,-0.0267,0.2,0.947,0.205
ATCGAAAGGTCGTGAGGTGAGAATACAGAAAGGC,0.36,2.7,1.67,0.86,1.7,3.16,0.322,4.19,0.587,4.13
CGTCCAAGGGCAAGGTCAGTGAAAGAGACTCGAA,0.735,1.62,-1.01,-1.55,0.963,1.68,-0.101,2.16,0.0198,3.94
CGTCCAAGGTGATAGGAGGTCAGTGAAGACAGAT,1.37,2.78,0.0253,0.186,1.91,3.57,0.47,2.31,0.367,2.85
ATAACGAGGGCAATGAGTTGATAGCACGGGTGGC,3.37,2.77,1.02,0.667,0.411,2,5.03,0.222,-0.438,2.02
GCTATTAGTTGAAAGAGCAACCGAATGATTCTCG,0.238,-0.404,0.37,0.517,0.13,-0.39,-0.276,-0.118,0.294,-0.146
TTACCAAGGTGAAGGTAGTTGATCCCTCTGTAGA,2.05,2.3,-0.207,-0.0185,0.00789,0.456,-0.74,0.351,-0.156,1.35
CCTAGCAGGCCAATATGGGTCACTCAAGGCTTGA,3.27,4.11,-0.447,-0.637,0.511,1.14,-0.649,1.65,-0.474,1.44
CGTCCAAGGTCAAAGGTCTGTGAAGAGATGACGG,3.5,4.39,1,0.0198,3.15,4.82,1.13,6.06,0.626,5.4
CCTTCCGGGTCACGAGGTTATAGCACGACGAGCG,5.56,6.43,0.639,-0.0446,2.53,4.81,0.436,5.82,0.661,4.55
GCGGCTAGGTCAGGTTGGTCAGCTAACGGGTACG,1.28,1.36,-1.08,-0.633,0.749,0.325,-0.293,0.825,-0.0979,3.26
CCGAGTACGTTATGGGGCATTCAGGCAACGGTGA,0.389,0.0516,-0.885,-0.78,-0.751,-0.602,-0.398,-0.541,-0.162,0.16
CCTAGTTGCTCAGGAGGTCACACACCGGATATGA,0.887,2.47,0.559,1.01,3.26,4.39,1.59,4.49,2.6,3.64
CCTAGTTGGTCAGGAGTTCACACACCGGATATGA,1.01,1.1,0.396,0.284,2.47,3.66,3.68,2.36,1.42,2.39
ACTAGCAGCCCAAGTTTGGGTCACTCAAACAAAG,-0.54,0.157,-0.825,-0.894,0.227,0.606,-0.424,1.19,-0.533,0.813
TCATATAGGTAAAAGCTGAAAGTCGGTGTGGTAA,4.01,2.14,1.19,0.683,0.11,0.239,-0.198,0.257,0.519,0.0291
GCGACTGGGGCATCGGCAGGTTACCATAACTTAA,3.7,3.26,-0.659,-0.662,0.364,0.0639,-0.275,0.387,-0.205,0.954
CCGACTGGGGCAGACAGGTTACCATACCATCCGG,1.38,1.47,0.134,-1.89,-0.172,-0.453,-0.382,-0.441,-0.217,0.69

Sequence,PBM binding z-score [1],PBM binding z-score [2],PBM binding z-score [3],PBM binding z-score [4],PBM binding z-score [5],PBM binding z-score [6],PBM binding z-score [7],PBM binding z-score [8],PBM binding z-score [9],PBM binding z-score [10]
GGAACGAGGGCAAGTTGATAACAGAGTTTGATGG,3.17,2.87,0.0927,0.0422,0.807,0.857,0.526,0.565,-0.181,2.38
ATCTCTAGGTCAAGTTCAGTGAAAGATCGATAGA,6.76,6.5,2.13,1.61,2.41,3.45,2.13,3.16,1.74,4.55
TCATATAGGTAAAGGTGAAAGTTGAACGATATGA,4,4.73,1.52,1.41,1.62,2.3,0.333,3.46,0.78,2.25
ATCGAAAGGTCGAAGGTGAGTAGACCCACCCGAA,-0.178,1.89,-0.438,0.456,1.74,2.69,0.121,4.23,0.557,3.83
TCCTATAGGTAAAAGGTGAAAGTCGGTGTGGTAA,3.53,3.95,0.0451,0.327,1.1,1.66,0.259,2.87,0.703,1.85
ATGTCTAGGTAACCAAGTTCAGTGAATGCCGAAC,2.35,2.35,0.0462,-0.029,0.338,2,1.53,0.884,-0.202,1.21
TCTCGGAGGACACGATAGGTCAGAGCTCGACATC,1.4,0.606,-0.736,-0.55,0.932,0.843,-0.337,1.59,-0.7,2.66
AGTCAAAGTTTACTAGGTAACGTAAGATTCAGCT,3.45,4.76,0.895,0.737,0.729,0.455,0.255,0.426,0.29,1.81
TAGCCTAGGTCAGATCGGCCCAGTATACGCTATA,0.85,1.85,-0.244,-1.36,-0.0384,0.228,-0.754,0.84,-0.69,2.95
TAGCCTAGGTCATTGGGCCAGTGTAGTACGCATC,2.97,4.15,1.07,-0.249,0.874,1.41,-0.395,2.15,-0.103,3.69
GGAACGAGGGGATTCGAGTTGATAGCATGGCGAT,0.388,-0.0839,-1.62,-0.321,-1.3,0.0775,-0.14,-0.588,-0.71,-0.414
TCAGACAGGTTAAGGTAACTCAGGTACGCAGTCG,2.56,0.69,0.624,0.18,1.1,1.1,0.461,1.54,0.655,1.51
CGAACTAGTTCATTGACAGGACAGTGAATAGTAA,0.941,0.504,0.647,0.333,0.0581,1.09,0.739,0.372,0.437,1.25
CGAACTAGGTCATTGACAGGACAGTGACTAGTAA,8.03,8.27,2.04,1.38,0.886,1.81,0.0529,2.44,0.0227,3.58
TCTGCCAGGTCAACGATGGTCAGCTAATCTGCTA,2.07,2.98,0.16,0.24,1.11,2.56,-0.453,2.89,-0.675,4.02
TCAGACGGGTGAAGGTAACTCAGGTACGCAGTCG,1.98,0.818,-0.457,-0.479,0.581,0.181,-0.137,0.411,-0.487,0.641
AATACAGGGTCAGTAGGCCAGAGTAGGTACGAAT,3.22,4.8,1.82,0.929,1.97,1.86,0.246,2.94,1.18,3.92
CCTAGTTGGTCAAGGTTACACACGCTATAGGTAC,1.65,2.24,1.11,1.66,2.04,1.19,1.09,1.6,1.63,1.99
TAGCCAAGGTCATGCGGGCCAGTATAGTGTCGGC,1.6,3.47,1.13,0.504,1.92,4.35,1.1,4.48,0.0818,5.09
ATATGGAGGTTACATCCGGGTCATTCAGGCTATG,2.72,3.63,1.46,0.791,2.15,4.57,2.76,4.94,0.676,2.88
TCTCGGACGACACGAAAGGTCAGAGCTCGACATC,1.5,1.09,-0.234,0.0466,3.29,3.8,0.286,4.66,2.43,3.86
CCTAGCAGGCCAATCTGGGTCACTCGAGGCTTGA,4.16,4.75,-0.336,0.34,1.39,1.1,-0.592,1.85,-0.324,1.56
TTACCAAGGTGAAAGGTCGTGGATGCACGCCTTG,3.06,5.11,0.851,-0.117,2.21,4.12,0.543,6.44,0.268,3.33
TCTCGGAGGATACGAAAGGTCAGAGCTCGACATC,1.32,1.03,-1.04,-0.436,2.71,3.67,0.308,4.51,0.99,3.69
